Assay results: PubChem BioAssay (NCI)
The panel holds about 83,000 compounds, 20% with a hit somewhere; the sample as a whole holds those more often.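 Cells were grown in 96-well plates and exposed to the test compound at a single concentration for 48 hours; results are reported as percent growth, with values below 10 considered active.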 Unmarked numbers belong to inactive results. Activity calls are given as the source filed them.

Legend:
Assay in all cases: NCI-60 one-dose screen, 48 h (100 = growth as untreated, 0 = no growth, -100 = all killed)
Conditions in all cases: 10 µM unless noted
T-47D breast = system: T-47D breast
BT-549 breast = system: BT-549 breast
MDA-MB-435 melanoma = system: MDA-MB-435 melanoma
SW-620 colon = system: SW-620 colon
MCF7 breast = system: MCF7 breast
HCT-116 colon = system: HCT-116 colon
HCC-2998 colon = system: HCC-2998 colon
KM12 colon = system: KM12 colon

SMILES	growth (T-47D breast) [%]	growth (BT-549 breast)	growth (MDA-MB-435 melanoma)	growth (SW-620 colon)	growth (MCF7 breast)	growth (HCT-116 colon)	growth (HCC-2998 colon) [%]	growth (KM12 colon) [%]
CCOC(=O)C1=C(C)Nc2nc3ccccc3n2C1c1cccc(Br)c1 (stereo not given)	88.1	76.9%	7.44% (active)	68.2%	38.3%	81.4%	93.1	65.6
COc1ccc(-c2ccnc3c(C#N)c(Nc4ccccc4)nn23)cc1OC	80.5	86.1%	103%	90%	90.2%	87.5%	99.1	96.6
CS(=O)(=O)c1nccc(-c2c(-c3ccc(F)c(OCc4ccccc4)c3)nc3sccn23)n1	18.5	-0.34% (active)	101%	100%	16.5%	38%	32.2	96.5
C=CCn1c(SCC(=O)c2ccc(OC)cc2)nnc1-c1ccc(OC)cc1	105	95.9%	97.8%	106%	96%	96.1%	109	97.7
O=C(/C=C1\C=CN(CCCCCCF)c2ccccc21)n1ccc2ccccc21	82	103%	108%	104%	88.4%	84.8%	107	100
CCCCCCNC(=O)Oc1ccc(/C(=C(/C)c2ccc(Cl)cc2)c2ccc(OCCN3CCCC3)cc2)cc1	41	71.6%	51.6%	-30.7% (active)	-41.8% (active)	-43.9% (active)	37.1	29.7
COc1ccc(-c2nnc(SCc3ccc(O)c4ncccc34)o2)cc1	27	35.7%	24%	17.7%	14.9%	23.1%	45.2	15.7
CCN1C(=O)N(CC)C2SC(N/N=C/c3ccc(F)cc3)=NC21 (stereo not given)	64.8	-28.4% (active)	-35.8% (active)	20.8%	17.5%	13.7%	14.1	11.1
CN(C)c1ccc(/C=N/Nc2nc(N/N=C/c3ccc(N(C)C)cc3)nc(N3CCOCC3)n2)cc1	94.7	106%	104%	83.8%	54.8%	35.7%	103	104
C=CCn1c(SCC(=O)Nc2cccc(C(=O)/C=C/c3ccc(Cl)cc3)c2)nc2ccccc2c1=O	78.6	94.6%	92.3%	77.4%	28.3%	15.4%	94.8	88
Cc1ccccc1NC1CC(=O)N(c2ccc(Cl)cc2Cl)C1=O (stereo not given)	105	123%	101%	96.2%	94%	108%	109	105
Cc1ccc(NC(=O)c2ccc(CN3CCN(C)CC3)c(I)c2)cc1Oc1ccc(-c2[nH]nc3ncnc(N)c23)cc1	112	103%	-67.5% (active)	-67.3% (active)	-27% (active)	-26.6% (active)	108	20.7
COc1cc2c3c(n(CCCNC4CCCC4)c(=O)c2cc1OC)-c1cc2c(cc1C3=O)OCO2	86	74.8%	-49.6% (active)	-83.6% (active)	-74.8% (active)	-90.9% (active)	23.2	65.6
Cc1cc(=O)n2nc(-c3cn(C)c4ccc(Cl)cc34)sc2n1	50.8	108%	99%	97.6%	14.5%	86.3%	102	94.1
Oc1ccccc1-c1nnc(SCc2ccc(O)c3ncccc23)o1	11.6	32.3%	18.5%	28.2%	6.74% (active)	10.5%	46	29.3
